# ATXN viability – Viability Counterscreen for Primary qHTS for Inhibitors of ATXN expression; S2 cells (HEK-293 line with an ATXN2-luciferase reporter) viability, CellTiter-Fluor protease fluorescence, 24 h; Potency, µM (series often up to 56.7 µM), usual class: cytotoxic; 400,000 compounds, 0.49% hits; note: nearly all actives have a fitted effect of over 40% in size
# Gal4-VP16 FLuc – VP16 counterscreen qHTS for inhibitors of ROR gamma transcriptional activity. Potency, µM (top dose mostly 53.6 µM), most hits filed as inhibitors. Drosophila S2 Gal4-VP16 UAS-luciferase, luminescence, 20 h. 310,000 compounds, 3.5% hits. AID 2546, 2010;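 note: Gal4-VP16 expression switched on by copper sulfate through the metallothionein promoter; nearly all actives have a fitted effect of over 50% in size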
# ATXN2 expr inh – Primary qHTS for Inhibitors of ATXN expression | Potency, µM (top dose mostly 57 µM), usual class: inhibitors | 360,000 compounds, 0.72% hits | HEK-293 ATXN2-luciferase reporter, luminescence, 24 h; note: nearly all actives have a fitted effect of over 55% in size
#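 qHTS (up to 57 uM final) was run with 24 h compound exposure of reporter cells at 37 °C. Each well was multiplexed: SteadyGlo luminescence measured ATXN2-luciferase expression after a fluorogenic Gly-Phe-AFC viability readout (25 uM final).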
# RORg inh – qHTS for inhibitors of ROR gamma transcriptional activity. AID 2551, 2010. Potency, µM (titrated, usually from 53.6 µM), actives largely listed as inhibitors. Drosophila S2 Gal4-RORgamma UAS-luciferase reporter, 20 h. 310,000 compounds, 5.4% hits; note: nearly all actives have a fitted effect of over 60% in size
# Target sequence (P51450 whole entry, looked up, the tested form may be a part): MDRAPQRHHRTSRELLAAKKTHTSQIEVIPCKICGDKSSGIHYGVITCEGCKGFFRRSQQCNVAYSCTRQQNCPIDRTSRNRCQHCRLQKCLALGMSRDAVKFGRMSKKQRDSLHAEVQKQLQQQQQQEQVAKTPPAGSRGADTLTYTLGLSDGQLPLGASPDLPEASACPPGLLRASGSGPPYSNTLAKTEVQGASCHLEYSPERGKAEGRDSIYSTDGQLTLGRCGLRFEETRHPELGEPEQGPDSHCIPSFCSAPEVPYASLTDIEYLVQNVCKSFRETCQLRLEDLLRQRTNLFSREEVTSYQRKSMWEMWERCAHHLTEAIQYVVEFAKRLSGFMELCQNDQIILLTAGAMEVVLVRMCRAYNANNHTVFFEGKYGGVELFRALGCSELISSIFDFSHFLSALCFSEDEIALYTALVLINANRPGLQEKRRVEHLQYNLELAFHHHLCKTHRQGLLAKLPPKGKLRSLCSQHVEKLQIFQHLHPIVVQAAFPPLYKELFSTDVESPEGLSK
#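 Drosophila Schneider cells stably carrying a metallothionein-driven Gal4 DBD–ROR gamma fusion and a UAS-Photinus luciferase reporter were exposed to compound for 1 hr, then induced with copper sulfate (700 uM final) for 20 hr at ambient temperature before luminescence reading.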
# TGFb inhibitor – qHTS for Inhibitors of TGF-b. HepG2 CAGA-GFP TGF-b/SMAD3 reporter, GFP fluorescence, 18 h; TGF-beta stimulated, 500 pg/mL final. Potency, µM (highest dose often 46.1 µM), hits mostly inhibitors. AID 588855, 2011. 410,000 compounds, 1.2% hits; note: nearly all actives have a fitted effect of over 65% in size
#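 Per well, imaged GFP fluorescence of HEPG2 CAGA-GFP cells gives the signal; cells get compound, then TGF-beta (500 pg/mL final), 18 h at 37 degrees C; %Activity versus -TGF-beta and +DMSO controls.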
# HepG2 tox – qHTS for Inhibitors of TGF-b: Cytotox Counterscreen; HepG2 CAGA-GFP viability, ATP luminescence, 18 h; Potency, µM (highest dose often 46.1 µM), actives largely listed as cytotoxic; 410,000 compounds, 0.76% hits
#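 CellTiter-Glo luminescence gave cytotoxicity after 18 hours at 37 degrees C. The cells were HepG2 CAGA-GFP in 1% FBS DMEM, stimulated with 500 pg/mL TGF-beta after compound addition. %Activity was normalised to no-cell wells (complete cell-killing) and DMSO (no toxicity), and curves were fitted and classified.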
# Hits are given with their value; i = inactive; ? = inconclusive; nt = no result given; [ ] = remark or other dose. Most compounds without a hit are left out; they make up all but 6.1% or so of the library. Calls come from the whole dose curve; as a rule, active = well fitted curve in the direction sought with a large enough effect; inconclusive = small, poorly fitted or top-dose-only effect, or another doubt; inactive = no such curve, though single readings can be large; an effect the other way counts as inactive or inconclusive.
SMILES,ATXN viability,Gal4-VP16 FLuc,ATXN2 expr inh,RORg inh,TGFb inhibitor,HepG2 tox
CCCCC(=O)NC(=S)NNS(=O)(=O)c1ccccc1,i,20µM,i,13µM,i,i
CC(NC(=S)Nc1cccc(C(F)(F)F)c1)C(C)(C)C (centres undefined),?,10µM,i[11.3 µM],3.2µM,?,i
Cc1cc(/C=c2/sc3nc4ccccc4n3c2=O)c(C)n1-c1ccccn1,i,0.251µM,i,0.1µM,i,i
CCOCCc1nn2c(=O)cc(COC(=O)c3ccccc3NC(=O)c3ccccc3F)nc2s1,i,nt,i,nt,i,i
CC(C)OC(=O)CN1C(=O)S/C(=C/c2ccc(N3CCCCC3)o2)C1=O,i,13µM,i,?,i,i
CCOCN(C(=O)Cn1cnc2cc(C)c(C)cc21)c1c(C)cccc1CC,28µM,nt,i,nt,i,i
CC1CCC2C(=O)OC(CO)CN2C1c1ccc(Br)cc1 (centres undefined),nt,i[10 µM],nt,i[10 µM],nt,nt
CCN(CC)S(=O)(=O)c1cc(C(=O)OCC(=O)Nc2cccc(S(=O)(=O)N(C)C)c2)ccc1F,i,i,i,i,i,i
O=C(NNc1ncnc2c1cnn2-c1ccc(F)cc1)c1cccs1,i,i,i,13µM,i,i
Cc1cccc(-c2nnc(SCc3ccccc3)o2)c1,i,i,i,14.1µM,i,i
CCOC(=O)c1cc(C)n(CC2CCC(C(=O)Nc3cccc(C(C)=O)c3)CC2)c1C (centres undefined),nt,nt,nt,nt,14µM,i
O=C(CCNc1ccc(Cc2ccncc2)cc1)c1cccc([N+](=O)[O-])c1,i,i,i,?,i,i
CCOc1cc(NC(=S)NCC2CCCO2)c(OCC)cc1NC(=O)CC(C)C (centres undefined),i,i,i,11µM,i,i
Cc1ccc(N(Cc2cc(=O)[nH]c3ccccc23)C(=O)CCl)c(C)c1,?,i,?,?,17.8µM,22.4µM
COc1ccc(CNC(=O)c2ccc(NC(=O)N3CCSc4ncccc43)cc2)c(OC)c1,nt,nt,nt,nt,i,i
CNC(=O)N(O)C1N(/N=C/c2cc(Br)ccc2O)C(=S)SC1(C)C (centres undefined),i,?,nt,15.8µM,?,i
O=[N+]([O-])CC(c1ccccc1)c1c[nH]c2ccccc12 (centres undefined),?,nt,nt,nt,?,i
O=Cc1ccc(-c2cccs2)s1,i,nt,?,nt,5.62µM,i
CCOc1ccccc1-c1noc(CCCC(=O)Nc2cccc(C(F)(F)F)c2)n1,?,nt,i,nt,?,i
Cc1sc2ccccc2[n+]1CCC[n+]1c(C)sc2ccccc21,nt,nt,nt,nt,11µM,i
CC(=O)c1cccc(NS(=O)(=O)c2ccc3[nH]c4c(c3c2)CCCCC4)c1,?,nt,?,nt,?,i
COc1ccc(NC(=O)C(Cc2ccccc2)NS(=O)(=O)c2ccc3c(c2)CCN3C(C)=O)cc1 (centres undefined),i,nt,i,nt,i,i
C/C(=N\NC(=S)Nc1cccc(C)c1)c1ccco1,i,i,i,?,i,i
CCCOc1ccc(-c2c(C(=O)N/N=C/c3ccsc3)nnn2-c2nonc2N)cc1,i,?,nt,7.9µM,i,i
Cc1ccc(/C=N/NC(=O)c2cccc([N+](=O)[O-])c2)o1,?,?,i,i[10 µM],i,i
SMILES,ATXN viability,Gal4-VP16 FLuc,ATXN2 expr inh,RORg inh,TGFb inhibitor,HepG2 tox
CC1C(=O)N(Cc2cn(CCC3OCCO3)nn2)CCS(=O)(=O)N1Cc1ccc(-c2ccc(Cl)cc2)cc1 (centres undefined),32µM,nt,?,nt,?,i
C=CCn1c(-c2cccc3ccccc23)n[nH]c1=S,nt,10µM,nt,3.55µM,i,i
C(=N\Nc1nc2ccccc2[nH]1)/c1ccncc1,i,?,i,i,i,i
O=C(CN1Cc2ccccc2OC(c2ccccc2)C1)NCc1cccnc1 (centres undefined),i,nt,nt,nt,nt,nt
CC(C)C(C)(C#N)NC(=O)CSc1nnc(-c2ccncc2)n1Cc1ccccc1 (centres undefined),i,i,i,i,i,i
COC(=O)c1ccc(NC(=O)CSc2nccn2Cc2ccc(Cl)cc2)cc1,nt,nt,nt,nt,i,i
CCCOCc1cc(CN2CCN(c3ccccc3OC)CC2)c(O)c2ncccc12,nt,nt,nt,nt,2µM,11µM
CCn1ccnc1CN(C)Cc1cn(-c2ccc(C)cc2)nc1-c1ccc(F)cc1,?,16µM,nt,2.8µM,?,i
O=C(Cc1ccccc1)N[C@@H](Cc1ccccc1)c1nc2ccccc2[nH]1,i,i,i,i,i,i
CCCCCC(=O)NNC1=NCC(Cc2ccccc2)S1 (centres undefined),nt,?,i,1.4µM,i,i
CCOC(=O)CCC(NC(=O)c1ccc(Nc2nc3ccccc3nc2C(=O)OCC)cc1)C(=O)OCC (centres undefined),29.9µM,nt,26.7µM,nt,i,i
Cc1cc(OCC(=O)Nc2ccc3oc(-c4ccncc4)nc3c2)ccc1Cl,nt,i,nt,i,i,i
Cc1nn(C)c(C(=O)NC(=S)Nc2ccccc2O)c1Cl,i,3.2µM,i,2µM,i,i
COc1cc(/C=C(\C#N)C(=O)NC2CCCCC2)ccc1OCc1ccc(C(=O)O)cc1,i,?,i,12.6µM,i,i
O=C(Nc1cccc(Br)c1)Nc1nc2c(s1)CCCCCC2,?,nt,i,nt,11µM,i
O=C(CC1S/C(=N/N=C/C=C/c2ccccc2)NC1=O)Nc1ccc(Cl)c(Cl)c1 (centres undefined),i,7.9µM,i,5.6µM,?,i
CO[C@H]1[C@H](NC(=O)c2cccc(F)c2)c2ccccc2C12CCN(Cc1ccco1)CC2,i,nt,nt,nt,nt,nt
Fc1ccc(NC(=S)Nc2cccnc2)cc1,i,i,i,i,i,i
O=C(NCc1ccc(F)cc1)c1cc(-c2ccc(Cl)cc2)n[nH]1,nt,nt,nt,nt,?,i
CCC1(C)Cc2ccccc2C(=O)N1 (centres undefined),i,i,nt,i,i,i
O=C1[C@H](Cc2ccccc2)NC/C=C\C[C@@H](c2ccco2)N1Cc1ccccc1,nt,nt,nt,nt,?,i
CSc1ccc(-c2nc(CSCC(=O)NC3CC3)c(C)o2)cc1,i,?,?,8.9µM,i,i
COc1cc2c(cc1NC(=O)COC(=O)[C@@H](NS(=O)(=O)c1cccc(Cl)c1)C(C)C)oc1ccccc12,i,11µM,i,13µM,?,i
O=C(Nc1ccc(F)c(C(F)(F)F)c1)Nc1nnc(-c2ccncc2)s1,nt,nt,i,nt,nt,nt
COCC1CCCN(Cc2cn(Cc3ccccc3)nc2-c2cc3ccccc3o2)C1 (centres undefined),?,i,i,i,13µM,i
COc1ccc(-n2ncc(C(=O)N3CCN(c4ccccn4)CC3)c2C2CCN(C(=O)OC(C)(C)C)CC2)cc1,nt,nt,nt,nt,i,i

# Bioassay records from PubChem BioAssay.
